# Experimental data taken from ChEMBL document CHEMBL3988442, “University of Dundee, Small-Polar-MMV Screening Library” (2021).
# In all, about 48,000 compounds went through this assay and about 13,000 (27%) showed an effect of 50% or more. The list shows a part of the results.
# System: Wolbachia pipientis
# Assay: Anti-Wolbachia Cell-Based Screen
# Format: functional
# Design: scale not given: in the data most compounds retested in dose-response had high values
# Conditions: 5 µM
row,SMILES,Percent Effect [%]
1,COc1ccc(OC)c(C2CCN(C(=O)C3CCN(C(C)C)CC3)C2)c1 (stereo not given),-6.334
2,c1cc(-c2cnc(C3CCNCC3)cn2)n[nH]1,125.1
3,CC(=O)N[C@@H]1CN(c2nc(C(N)=O)cs2)C[C@H]1c1ccc(C)o1,3.94
4,O=C1[C@H]2CN(S(=O)(=O)C3CC3)C[C@H]2CN1CC1CC1,100.8
5,CN(C)c1cc2c(nn1)CCN(C(=O)Cc1noc3ccccc13)C2,12.15
6,CC(=O)N1CCC(n2ccc(-c3cnc(N4CCOCC4)nc3)n2)CC1,94.2
7,Cc1csc2c(C3CCCN(C(=O)Cn4cncn4)C3)nc(C)n12 (stereo not given),83.22
8,CC(NS(=O)(=O)N(C)C(C)C)C(=O)N(C)C (stereo not given),-8.822
9,Cc1nn(C)c(N(C)C)c1CNC1CCc2c(F)cccc21.Cl (stereo not given),-3.746
10,CCn1c(CN2CCOC(Cn3cccn3)C2)nc2c(F)cccc21 (stereo not given),-12.64
11,COCC(=O)N1CC2=CC(C)(C)COc3ccc(OC)c(c32)C1,86.58
12,Cc1cnccc1NC(=O)CCc1ccsc1,-8.034
13,Cc1nc(N2CCCC2)nc2c1CCN(C(=O)CN(C)C)CC2.O=C(O)C(F)(F)F,-8.605
14,COc1ccnc(NCC2CN(C3CC3)CCO2)n1 (stereo not given),0.4171
15,O=C(CC1CC1)N1Cc2nccn2CC(Cn2ncccc2=O)C1 (stereo not given),90.4
16,Cc1nc(-c2ccc(CC(=O)N3CCNC(=O)C3)cc2)cs1,-10.4
17,CN1CCc2nnc(C3CCCN3S(=O)(=O)c3ccc(F)cc3)n2CC1 (stereo not given),101.3
18,CN(C)c1nccc(NCc2cc(-c3cccs3)n[nH]2)n1,108.4
19,CC(C)CN1CCCn2nc(CNC(=O)CCCc3cn[nH]c3)cc2C1,-2.664
20,CC(C)c1cc(N2CCN(c3ccc(O)cc3)CC2)n2nccc2n1,-10.08
21,O=C([C@H]1COC[C@H]2CN(CC3CC3)C[C@H]21)N1CCOCC1,21.74
22,O=C(NCC1CC2(CO1)CN(Cc1cccs1)C2)C1CCC1.O=C(O)C(F)(F)F (stereo not given),112.2
23,CCCc1[nH]n(C)c(=N)c1-c1ccc2c(c1)OCO2,-1.578
24,Cc1noc(C)c1CN(C)C(C)c1cccs1 (stereo not given),-4.592
25,O=C(c1cnc(Nc2ccccc2)nc1)N1CCC(O)(CO)CC1,-9.694
26,CCCn1ccnc1CN1CCC(Oc2ccc(Cl)cc2)(C(=O)O)CC1,-1.396
27,CC(C)C(Sc1ccccc1)C(=O)N(C)Cc1nnc2n1CCC2 (stereo not given),14.25
28,O=c1[nH]nc2nc(N3CCSCC3)ccn12,-3.985

row,SMILES,Percent Effect [%]
1,CCc1cnc(C)nc1NCc1nc(COC)no1,13.28
2,N#Cc1cccc(C(=O)N2CC(c3nc(-c4ccc[nH]c4=O)no3)C2)c1,9.318
3,CNC(=O)COC1COC2(CCN(Cc3cccnc3OC)CC2)C1.O=C(O)C(F)(F)F (stereo not given),91.78
4,CN(C)C(CNC(=O)c1cc2c([nH]c1=O)CCCC2=O)c1ccsc1 (stereo not given),7.24
5,Cn1cnc2c1CCN(CCS(=O)(=O)c1ccccc1)C2,2.795
6,Cc1ccc(C)c2c(O)cc(CNCC(=O)N3CCCC3)nc12,-11.62
7,O=C(CCn1ccc(=O)[nH]c1=O)N1CCC(Oc2ccccn2)CC1,4.456
8,CCn1nc2c(cc1=O)CN(CC(=O)Nc1nncs1)CC2,94.86
9,CC(=O)c1cccc(OCC(=O)NS(=O)(=O)c2ccc(C)s2)c1,0.05865
10,C=C(C)CN1C(=O)CC(Cc2ccc(F)cc2)C1=O (stereo not given),-35.72
11,CCN1C(=O)CC[C@@H]2N(C(=O)CCn3nccc3C)CCCC[C@@]21C,96.02
12,CCCn1ncc(C(=O)NC2CCN(C3CCOCC3)CC2)c1C,-3.665
13,CNC(=O)CCNC(=O)Nc1cccc(Cl)c1SC(F)F,-9.606
14,CC(C)CNC(=O)COc1cccc[n+]1[O-],-1.693
15,CC(C)(C#N)C(=O)N1CCCC(c2cc(C(F)(F)F)[nH]n2)C1 (stereo not given),-7.065
16,Cn1cc(CN2CCCC(CCc3ccc(F)cc3F)C2)cn1 (stereo not given),13.59
17,O=C1c2cc(Br)cc(Br)c2OCC1(CN1CCCC1)CN1CCCC1,108.8
18,C[C@@H]1CN(C(=O)c2ccc(C#N)nc2)CC[C@@]1(O)C1CCOCC1,-17.54
19,CCCC(O)CN1CC(C)(C)CN(C(=O)CCc2ccccc2)CC1=O (stereo not given),81.6
20,O=C1NCCCCC1Sc1ccc(F)cc1F (stereo not given),103.3
21,Cc1ccc(CN2CCC3(CC2)CC(CC(=O)NC(C)C)CO3)s1.O=C(O)C(F)(F)F (stereo not given),100.2
22,COc1cccc(OC2CN(C(=O)CCn3cnc4ccccc43)C2)c1,-24.05
23,c1ccc(-c2noc(CNC3CCc4ncnn4C3)n2)nc1 (stereo not given),0.9775
24,N#Cc1ccc(SCCC(=O)NC(N)=O)cc1,0.3622
25,Cc1occc1C(=O)N1CCCC2(CCN(CCN3CCCC3)C2=O)C1.O=C(O)C(F)(F)F (stereo not given),-1.514
26,CC(=O)N1CCC(N2CCOC[C@H]2c2nc(-c3ccc(Cl)s3)c[nH]2)CC1,-14.52
27,CS(=O)(=O)CCSCc1ccc(Br)c(F)c1,-8.514
